PubChem BioAssay (EPA / NIEHS)
Inconclusive results are not listed. Calls of active or inactive are those of the source. The calls were made as follows: active = hit-call score of the fitted dose curve at least 0.9, where 1 is the maximum; inconclusive = response in the unintended direction; inactive = score below 0.9.

Experiment: CLD_ACTIN_6hr: CellzDirect (CLD) Gene Expression Assay for Baseline Control (Actin) at 6 hours (AID 2283676);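 also: active means increased actin mRNA relative to DMSO vehicle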
Description: CLD_6hr is a cell-based, multiplexed-readout assay that uses hepatocyte, a human liver primary cell, with measurements taken at 6 hours after chemical dosing in a 96-well plate.CLD_ACTIN_6hr is one of 16 assay component(s) measured or calculated from the CLD_6hr assay. It is designed to make measurements of mRNA induction, a form of inducible reporter, as detected with chemiluminescence signals by Quantitative Nuclease Protection Assay (qNPA) technology.Data from the assay component CLD_ACTIN_6hr was analyzed at the endpoint, CLD_ACTIN_6hr, in the positive analysis fitting direction relative to DMSO as the negative control and baseline of activity. Using a type of inducible reporter, gain-of-signal activity can be used to understand changes in the reporter gene as they relate to the gene ACTA1. Furthermore, this assay endpoint can be referred to as a secondary readout, because this assay has produced multiple assay endpoints where this one serves a background control function. To generalize the intended target to other relatable targets, this assay endpoint is annotated to the background measurement intended target family, where subfamily is baseline control.
Human hepatocyte cultures were treated daily for two consecutive days with fresh dosing solutions containing appropriate concentrations of the 320 ToxCast chemicals (chemical identities were blinded to CellzDirect and other ToxCast collaborators), vehicle control (0.2% DMSO), and positive control inducers as summarized in Table 1. Due to the large number of treatment groups and chemicals examined, the ToxCast chemicals were divided into two groups (spanning two independent cultures of hepatocytes from separate donor preparations (Hu778: ToxCast plates 1 and 2; Hu776: ToxCast plates 3 and 4). Each preparation of human hepatocyte cultures was treated with respective vehicle control, medium only control, set of six positive controls/reference chemicals for the five hepatic receptor pathways, and a subset of eight of the ToxCast chemicals (indoxacarb, pyrithiobac-sodium, norflurazon, cyhalofop-butyl, methomyl, thiram, acetochlor, and propiconazole). These replicate data, coupled with internal replicates designed within the blinded ToxCast chemical library, provided additional data to evaluate interindividual differences between hepatocyte preparations and their potential impact on chemical profiles.Cell morphology and integrity were evaluated using phase-contrast microscopy as an indicator of hepatocyte cell health (Tyson & Green, 1987). Cultures for each treatment group (i.e., media, vehicle [0.2% DMSO], positive control inducers [multiple concentrations], and the ToxCast chemicals [multiple concentrations]) were observed and cell morphology was assessed relative to vehicle control cultures at each harvest time point (0, 6, 24, or 48 h). […] Images were evaluated at the conclusion of the study to assess changes in cell integrity and account for the effects of chemical exposure on uncharacteristic changes in concentration-dependent gene expression profiles. The results from these determinations of apparent cytotoxicity were annotated (yes/no) alongside the corresponding qNPA data for reference.At the conclusion of each treatment period, hepatocyte cultures (96-well) were washed with 1 volume of HBSS, lysed by addition of 25 ul ArrayPlate lysis buffer (HTG, Tucson, AZ), and 70 ul/well of Denaturation Oil, denatured by incubation at 95C for 10 min, and frozen at approximately -70C until analysis by nuclease protection assay (qNPA) (Roberts et al., 2007). For qNPA analysis, cell lysates were thawed at 50C for approximately 30 min, qNPA probes were added, and samples were incubated at 95C for 10 min to begin the detection process by denaturing the target RNA, dissociating the duplexes and secondary structure hybridization. At the conclusion of the hybridization period, S1 nuclease reagent was added to each sample to digest all nonprotected nucleotides at 50C for 60-90 min. […]
With `Cc1nn(C)c(Oc2ccccc2)c1C=NOCc1ccc(C(=O)OC(C)(C)C)cc1` the outcome was “inactive”. For `CCC(C)OC(=O)N1CCCCC1CCO` (stereo unspecified), the outcome was “inactive”. For `CCOC(=O)C(C)Oc1ccc(Oc2nc3ccc(Cl)cc3o2)cc1` (stereo unspecified), the outcome was “inactive”. For `CCOC(=O)C(C)Oc1ccc(Oc2cnc3cc(Cl)ccc3n2)cc1` (stereo unspecified), the outcome was “inactive”. In the case of `CCCN(CCC)c1c([N+](=O)[O-])cc(C(F)(F)F)c(N)c1[N+](=O)[O-]`, the outcome is reported as “inactive”. With `O=C(O)C1(C(=O)Nc2ccc(Cl)cc2Cl)CC1` the outcome was “inactive”. For `CCCCOC(=O)[C@@H](C)Oc1ccc(Oc2ccc(C(F)(F)F)cn2)cc1`, the outcome was “inactive”. For `CC(C)(C)[C@@H](O)[C@@H](Cc1ccc(Cl)cc1)n1cncn1`, the outcome was “inactive”. In the case of `COC(=O)c1ccccc1C(=O)O`, the outcome is reported as “inactive”. In the case of `CCN(CC)C(=O)c1cccc(C)c1`, the outcome is reported as “inactive”. With `CCOC(=O)NCCOc1ccc(Oc2ccccc2)cc1` the outcome was “inactive”. With `O=C(Nc1ccc([N+](=O)[O-])cc1Cl)c1cc(Cl)ccc1O` the outcome was “inactive”. With `COc1c(Cl)ccc(Cl)c1C(=O)O` the outcome was “inactive”. For `CC(C)(c1ccc(O)cc1)c1ccc(O)cc1`, the outcome was “inactive”. For `COC(=O)c1ccc(CNS(C)(=O)=O)cc1S(=O)(=O)NC(=O)Nc1nc(OC)cc(OC)n1`, the outcome was “inactive”. With `Oc1ccc(C(c2ccc(O)cc2)C(Cl)(Cl)Cl)cc1` the outcome was “inactive”. In the case of `c1ccc2[nH]c(-c3cscn3)nc2c1`, the outcome is reported as “inactive”. For `CCCOC(=O)NCCCN(C)C`, the outcome was “inactive”. For `COC(=O)c1ccccc1S(=O)(=O)NC(=O)Nc1nc(OC(F)F)cc(OC(F)F)n1`, the outcome was “inactive”. For `C#CCOC(=O)[C@@H](C)Oc1ccc(Oc2ncc(Cl)cc2F)cc1`, the outcome was “inactive”. For `CCCOC(=O)c1ccc(C(=O)OCCC)nc1`, the outcome was “inactive”. With `CCSC(=O)N(CC(C)C)CC(C)C` the outcome was “inactive”. With `CCCCCCC(C)OC(=O)COc1nc(F)c(Cl)c(N)c1Cl` (stereo unspecified) the outcome was “inactive”. With `S=C([S-])NCCNC(=S)[S-].[Mn+2]` the outcome was “inactive”. In the case of `CCCCC(CC)CN1C(=O)C2C3C=CC(C3)C2C1=O` (stereo unspecified), the outcome is reported as “inactive”. In the case of `N#CSCSc1nc2ccccc2s1`, the outcome is reported as “inactive”. With `CCCN(CCC)C(=O)SCC` the outcome was “inactive”. In the case of `CSC(=O)c1cccc2nnsc12`, the outcome is reported as “inactive”. For `C=CCOC(Cn1ccnc1)c1ccc(Cl)cc1Cl` (stereo unspecified), the outcome was “inactive”. For `COC(=O)c1ccc(I)cc1S(=O)(=O)NC(=O)Nc1nc(C)nc(OC)n1`, the outcome was “inactive”. For `CCOC(=O)[C@H](C)Oc1ccc(Oc2nc3ccc(Cl)cc3o2)cc1`, the outcome was “inactive”. In the case of `CC1(C)C(C=C(Cl)Cl)C1C(=O)OCc1cccc(Oc2ccccc2)c1` (stereo unspecified), the outcome is reported as “inactive”. For `COC(=O)c1cccc(C)c1S(=O)(=O)NC(=O)Nc1nc(OCC(F)(F)F)nc(N(C)C)n1`, the outcome was “inactive”. For `COCCO`, the outcome was “inactive”. With `COC(=O)c1c(Cl)nn(C)c1S(=O)(=O)NC(=O)Nc1nc(OC)cc(OC)n1` the outcome was “inactive”. In the case of `COc1nc(C)nc(NC(=O)NS(=O)(=O)c2ccccc2OCCCl)n1`, the outcome is reported as “inactive”.
